# PubChem BioAssay AID2685 (National Center for Advancing Translational Sciences (NCATS), 2010)
# About 2,100 (0.66%) of roughly 320,000 compounds were called active. About 53% were inconclusive and are not listed. Calls come from the whole dose curve; as a rule, active = well fitted inhibition curve with a large enough effect in the signal ratio, with a control signal flat (not every such curve was filed as active); inconclusive = small, poorly fitted or top-dose-only effect, or effect the other way, or a change in a side signal; inactive = flat fitted curve, though single readings scatter; the % refers to the signal ratio. The entries come from a sample that favours actives as a whole.
# Assay: qHTS Assay for Lipid Storage Modulators in Drosophila S3 Cells;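 for cell number change: cells counted by Cell Tracker Red CMTPX staining in the red channel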; for lipid storage change, negative = inhibition: % is set by controls: 0 for no effect and ±100 for the full control effect
# Conditions: BODIPY lipid droplet fluorescence, 18-24 h, cells fed with added oleic acid; cell number change: measured here: cell count max response; series mostly up to 46.1 µM; lipid storage change, negative = inhibition: at the top concentration
# In short: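 Laser-scanning cytometry quantifies lipid droplet accumulation (500–530 nm total intensity; droplet/cell object ratio) in oleic acid-fed (400 uM added) Drosophila S3 cells treated with a concentration series. 20 uM Triacsin C defined 100% inhibition.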
# Potency is the fitted concentration of half-maximal effect.
SMILES,"lipid storage change, negative = inhibition",cell number change,Potency,outcome
NC(=O)CC(NC(=O)Cc1ccc(Br)cc1)c1ccc(NCCc2ccc(Cl)cc2)c([N+](=O)[O-])c1 (configuration not stated),0.303% (inactive),-9.69%,–,–
CC(C)CC(=O)N1CCN(Cc2ccc(Cl)cc2)CC1,10.9% (inactive),1.4%,–,–
COc1ccc(/C=C2\SC(=S)N(CCC(=O)Nc3cccc(O)c3)C2=O)cc1OC,–,-7.94%,–,inactive
CC(=O)c1ccc(OCC(=O)OCC(=O)Nc2sccc2C(N)=O)cc1,–,-10.9%,3.66 µM (active),–
Nc1ccccc1C(=O)NNc1c2ccccc2nc2ccccc12,-6.09% (inactive),-7.95%,–,–
Cc1ccc(-n2nc(C)c3c(C)c(CCC(=O)O)c(C)nc32)cc1C,-1.95% (inactive),9.26%,–,–
COc1ccc(Cc2nc3ccccc3[nH]c2=O)cc1,–,–,3.26 µM (active),–
CSc1nnc(N2C(=O)C(O)=C(C(=O)c3ccco3)C2c2cccc(Cl)c2)s1 (configuration not stated),–,–,–,inactive
COc1cccc(C2/C(=C(/O)c3ccc(F)cc3)C(=O)C(=O)N2CCN(C)C)c1 (configuration not stated),0.584% (inactive),5.93%,–,–
O=C(N/N=C/c1cccc([N+](=O)[O-])c1)c1ccc2c(c1)OCCO2,-0.131% (inactive),23.7%,–,–
CCCCn1c(=O)[nH]c(=O)c2c1nc(-c1cccc(OC)c1)n2C,–,-6.05%,–,inactive
CN(C)c1ccc(-c2ccc3c(=O)c4ccccc4n(C)c3c2)cn1,–,-7.49%,23.1 µM (active),–
COc1ccc(-c2csc(Nc3ccccc3)[n+]2CC(O)c2ccc([N+](=O)[O-])cc2)cc1 (configuration not stated),-0.0678% (inactive),-3.41%,–,–
O=S(=O)(c1ccc(OCc2ccc(Br)cc2)cc1)N1CCOCC1,11.4% (inactive),-10.6%,–,–
Cc1nn(CCCC(=O)NCc2ccco2)c(=O)c2nn(-c3ccccc3)c(C)c12,15.5% (inactive),–,–,–
O=C(CCn1[nH]c(=O)c2ccccc2c1=O)NCCO,–,1.53%,11.6 µM (active),–
Cc1cc(Cl)ccc1NC(=S)NCCCN1CCCC1=O,18.7% (inactive),7.04%,–,–
CC1CN(C(=O)COC(=O)c2cc(Cl)ccc2Cl)CC(C)O1 (configuration not stated),-9.51% (inactive),-5.44%,–,–
COC(CNC(=O)c1cc(S(=O)(=O)N2CCc3ccccc32)ccc1F)OC,11.3% (inactive),–,–,–
COc1ccc(-n2nc3c(c2NC(=O)CBr)CSC3)cc1,-5.01% (inactive),13.3%,–,–
CCN(CC#CCC(O)(c1ccccc1)c1ccccc1)C(C)C,-6.31% (inactive),1.67%,–,–
CC(O)CNC12CC3CC(CC(C3)C1)C2 (configuration not stated),–,–,–,inactive
NC(=O)C1CCN(C(=O)CSc2nc3ccccc3o2)CC1,-27.1% (inactive),–,–,–
COc1ccc(NC(=O)N2CCCC(CCC(=O)N(C)CCc3ccccn3)C2)cc1 (configuration not stated),3.61% (inactive),-4.81%,–,–

SMILES,"lipid storage change, negative = inhibition",cell number change,Potency,outcome
O=C(COc1ccc2c(c1)oc(=O)c1ccccc12)NCCCN1CCOCC1,19.8% (inactive),13.8%,–,–
O=C(NCCc1ccc(Cl)cc1)c1ccc2c(c1)OCO2,-3.03% (inactive),–,–,–
O=c1c2cc3c(nc2[nH]c(=S)n1-c1ccccc1)CCCC3,-3.75% (inactive),8.9%,–,–
O=S(=O)(c1ccc(Oc2ccc(Br)cc2)cc1)N1CCOCC1,–,-10%,13 µM (active),–
CCC(=O)NC(C)c1cc(Cl)c2ccccc2c1O (configuration not stated),12.7% (inactive),-12.2%,–,–
COc1nc(C#N)nc(N(C)C)n1,-8.69% (inactive),-4.25%,–,–
Cn1cc(-c2ccc(Cl)cc2)cc(C#N)c1=O,4.19% (inactive),–,–,–
O=[N+]([O-])c1cccc(S(=O)(=O)NCCc2ccccc2)c1,–,-15.1%,–,inactive
COC(=O)c1c(NC(=O)CN2C(=O)NC3(CCCCC3C)C2=O)sc2c1CCC2 (configuration not stated),–,2.22%,1.84 µM (active),–
N#C/C(=C\c1ccc(Oc2ccc(C(F)(F)F)cc2[N+](=O)[O-])cc1)c1nc2ccccc2[nH]1,-16.1% (inactive),-10.6%,–,–
COc1cccc(C(=O)COc2cccc(NC(=O)c3ccco3)c2)c1,12.1% (inactive),29%,–,–
Cc1ccc(OCCSc2ncnc3sc(C)c(C)c23)cc1C,9.62% (inactive),-4.8%,–,–
CCc1nc2nc(C)c(NS(=O)(=O)c3ccc(C4CCCCC4)cc3)c(=O)n2[nH]1,–,–,–,inactive
Cn1nccc1NC(=O)COCC(=O)O,1.45% (inactive),11.4%,–,–
COc1ccc(/C=C2\SC(=Nc3ccccc3OC)NC2=O)cc1,13% (inactive),-11.5%,–,–
Cc1nc(CS(=O)(=O)c2ccccc2)cc(Sc2ccc(Cl)cc2)n1,–,–,–,inactive
Cc1ccc(NC(=O)COC(=O)c2ccc(C)c(S(=O)(=O)N3CCOCC3)c2)cc1,1.82% (inactive),6.4%,–,–
CC(=O)c1ccc(S(=O)(=O)NC2CCSc3ccccc32)cc1 (configuration not stated),34% (inactive),11.1%,–,–
COc1ccc(NC(=S)NNC(=O)CNc2ccc(Cl)cc2)cc1,18% (inactive),–,–,–
CC(=O)Nc1nc(=O)c2ccccc2s1,14.6% (inactive),-8.23%,–,–
CCN(CC(=O)Nc1ccc(OC)cc1)C(=O)CCc1nc2ccccc2c(=O)[nH]1,1.47% (inactive),-4.18%,–,–
O=C(NCc1cccc(Cl)c1)C1CCC(=O)N(CCCN2CCCC2=O)C1 (configuration not stated),–,15.8%,1.84 µM (active),–
CC(C)N1C/C(=C/c2ccsc2)C(=O)/C(=C/c2ccsc2)C1,–,-15.9%,14.6 µM (active),–
CCn1c(CSCc2ccc(F)cc2)nnc1SCC(=O)NCc1ccccc1,–,–,–,inactive

SMILES,"lipid storage change, negative = inhibition",cell number change,Potency,outcome
CSC1=NC2(CCCCC2)C2=C(CCCC2)N1,–,-4.54%,5.8 µM (active),–
O=C(COC(=O)c1ccc(Cl)cc1[N+](=O)[O-])NC(=O)c1ccccc1,–,-11.4%,–,inactive
CCOc1ccc(-c2noc(-c3cccnc3)n2)cc1OCC,9.1% (inactive),2.29%,–,–
CCOC(=O)Cc1csc(SCC(=O)Nc2cccc(Cl)c2)n1,-3.77% (inactive),13.5%,–,–
Cc1cc(=O)n2[nH]nnc2n1,-9.73% (inactive),-0.264%,–,–
O=C(Nc1cccc(NC(=O)c2cccc(F)c2)n1)c1cccc(F)c1,–,–,6.51 µM (active),–
CC(C)C(NC(=O)OCc1ccccc1)C(=O)NCc1ccc(C(=O)O)cc1 (configuration not stated),–,18%,–,inactive
COc1ccc(C(=O)NNC(=O)CCCCC(=O)NNC(=O)c2ccc(OC)cc2)cc1,-11.8% (inactive),-8.93%,–,–
O=C(O)CCN=CC1=C(O)CC(c2ccccc2)CC1=O (configuration not stated),–,15.8%,1.03 µM (active),–
Cc1ccc(-c2cc(-c3ccccc3)c(C#N)c(Br)n2)cc1,6.63% (inactive),-11.3%,–,–
COc1ccccc1-n1c(SCC(=O)N2CCCCC2)nc(O)c(Cc2ccccc2)c1=O,–,-4.53%,–,inactive
CCC(C)(CC(=O)Nc1nccs1)c1ccccc1 (configuration not stated),9.71% (inactive),7.48%,–,–
COc1ccccc1N1CCN(C(=O)C(=O)c2cn(CC(=O)N3CCCC3)c3ccccc23)CC1,-17.6% (inactive),-2.59%,–,–
C[C@@H]1CC[C@H](O)/C=C/C(=O)O[C@H](C)CC[C@H](O)/C=C/C(=O)O1,–,-1.52%,5.8 µM (active),–
CC(C)c1ccc(S(=O)(=O)N2CCN(C(=O)C3CC3C)CC2)cc1 (configuration not stated),9.88% [at 0.0737 µM] (inactive),13.5%,–,–
O=C(OCCCc1cc2ccccc2c(=O)o1)c1ccc2c(c1)OCO2,0.96% (inactive),-12%,–,–
Cc1noc(C)c1COc1ccc(C(=O)N(C)CCOc2ccccc2)cc1,–,-18.6%,8.2 µM (active),–
Cc1ccc(-n2ncc(C(=O)O)c2C2CCN(C(=O)OC(C)(C)C)CC2)cc1,–,-23.6%,–,inactive
CCN1C(=O)[C@H]2[C@@H](c3ccc(C)cc3)N3C(=O)N(c4ccc(C(F)(F)F)cc4)C(=O)[C@@]3(CC)[C@H]2C1=O,-0.378% (inactive),-7.19%,–,–
Cc1cc([N+](=O)[O-])nn1CCC(=O)Nc1nccs1,15% (inactive),0.24%,–,–
CCN=C1S/C(=C/c2ccc(-c3ccc(Cl)cc3C(=O)O)o2)C(=O)N1CC,–,–,–,inactive
COc1ccc(CNC(=O)CN2C(=O)NC(C)(c3ccc(C(C)(C)C)cc3)C2=O)cc1 (configuration not stated),2.76% (inactive),5.69%,–,–
CCc1cccc(CC)c1NC(=O)C1SC(=Nc2ccccc2C)C(c2nc3ccccc3s2)=C1N (configuration not stated),–,–,–,inactive
Cc1cccc(NC(=S)NC(C)C(c2ccccc2)N2CCN(C)CC2)c1C (configuration not stated),-11.9% (inactive),-10.3%,–,–

SMILES,"lipid storage change, negative = inhibition",cell number change,Potency,outcome
COCCN(C(=O)CCl)C(C(=O)NC1CCCCC1)c1ccccc1C (configuration not stated),–,-11.6%,23.1 µM (active),–
Cc1c(C(=O)N2CCN(C(=O)c3ccccc3)CC2)oc2ccc(F)cc12,–,-15.5%,1.84 µM (active),–
COC(CNC(=O)c1ccc(CS(=O)(=O)c2ccc(C)cc2)o1)OC,5.22% (inactive),23.5%,–,–
O=C(/C=C/c1ccccc1[N+](=O)[O-])NCCN1C(=O)S/C(=C\c2ccc(F)cc2)C1=O,-24.8% (inactive),-11.5%,–,–
CCOC(=O)C(=CNc1ccc(C(F)(F)F)cc1)C(=O)OCC,9.49% (inactive),11.9%,–,–
CNCc1ccccc1OCC(=O)Nc1ccccc1,–,-38.8%,–,inactive
COc1ccc(N2CCN(Cc3nc(N)nc(Nc4ccccc4OC)n3)CC2)cc1,4.02% (inactive),-16.4%,–,–
CCCCn1c(CN2CCN(c3ccc(F)cc3)CC2)nc2c1c(=O)n(C)c(=O)n2C,5.72% (inactive),2.55%,–,–
c1ccc(CNc2ncnc3sccc23)cc1,–,-15.5%,16.4 µM (active),–
CNC(=O)N(C1=NCCCCC1)c1ccc(Br)cc1,-2.09% (inactive),-6.67%,–,–
COc1cccc(CNC(=O)CCCCCn2c(=S)[nH]c3ccc(N4CCOCC4)cc3c2=O)c1,-0.41% (inactive),4.01%,–,–
O=C(O)CN1C(=O)NC2(CCCc3ccccc32)C1=O (configuration not stated),–,8.55%,–,inactive
CC(=O)N(C)c1nc(N)n(-c2ccccc2)n1,1.59% (inactive),17.4%,–,–
O=C(CCN1CCOCC1)N1CCCC(Nc2ccc(F)cc2)C1 (configuration not stated),–,–,–,inactive
Cc1ccc(-n2c(C)nnc2SCC(=O)N2CCc3ccccc3C2)cc1,-23.9% (inactive),-10.8%,–,–
Cc1nc(-c2ccc(S(=O)(=O)Nc3cc(S(=O)(=O)N(C)C)ccc3C)s2)cs1,11.7% (inactive),1.19%,–,–
Cc1cc(=O)[nH]c(SCC(N)=O)c1C#N,–,-10.4%,23.1 µM (active),–
CCc1ccc(C(=O)c2oc3nc(C)cc(C)c3c2N)cc1,–,-19.5%,25.9 µM (active),–
CCC(C)[C@H](NC(=O)NCCCN1CCOCC1)C(=O)OC (some centres not stated),-7.03% (inactive),4.55%,–,–
CCOC(=O)N1CCC(NC(=O)c2ccc(CS(=O)(=O)c3ccccc3C)o2)CC1,-11.9% (inactive),-13.7%,–,–
Cc1ccc(S(=O)(=O)N2CCN(C(=O)CN3CCc4ccccc4C3)CC2)cc1,–,21.3%,–,inactive
O=C(CSc1nnc(-c2ccccc2)o1)NC1CC1,2.05% (inactive),-4.73%,–,–
